PubChem BioAssay AID504558 (Broad Institute, 2011)
Out of some 350,000 compounds screened, about 2,400 (0.69%) were called active. The entries come from a sample that favours actives as a whole. Unmarked numbers belong to inactive results. No stated cut-off is given here; in the data, active means inhibition above about 41%; inconclusive means no clear call, values can overlap the other calls; inactive means below that.

experiment: blockers of LMP1-induced NF-kB reporter signal – cell-based, luminescence, single point, primary screen (AID 504558); settings: LMP1-induced NF-kappaB luciferase reporter cells, at 12.5 µM, hits give high values;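 further: 0% = neutral control wells and 100% = reference inhibitor control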

| Structure (SMILES) | inhibition |
| --- | --- |
| C[C@@H]1C[C@@H]2O[C@H]2/C=C\C=C\C(=O)Cc2c(Cl)c(O)cc(O)c2C(=O)O1 | 80% (active) |
| CC(=O)c1ccc(Oc2cc(C)nc(-n3nc(C)cc3C)n2)cc1 | 89.4% (active) |
| Cc1cccc(NC(=O)COc2ccc(Br)cc2C)n1 | -11.9% |
| Cc1ccc(C(=O)NC(C)C(c2cccs2)N2CCOCC2)cc1C (configuration not stated) | 3.97% |
| Cc1ccccc1NC(=O)Cc1nc(COC(=O)CNC(=O)c2ccc(Cl)cc2Cl)cs1 | -5.79% |
| COc1ccc(C(=O)OCC(=O)Nc2cc(C)on2)cc1F | -6.31% |
| COc1ccc(CCN=C2SCC(=O)N2Cc2ccccc2)cc1OC | 6.74% |
| CC1CN(C(=O)c2cccc(NS(=O)(=O)c3ccc(Br)cc3)c2)CC(C)O1 (configuration not stated) | 0.834% |
| O=C(/C=C\c1ccc2c(c1)OCO2)NC1(C(=O)Nc2ccc3c(c2)OCCO3)CCCCC1 | -3.03% |
| CCc1noc(C)c1C(=O)OCC(=O)c1ccc(NC(=O)CC(C)C)cc1 | 7.07% |
| O=C(N/N=C/C=C/c1ccco1)c1cccs1 | -24.5% |
| CC(=O)N1c2ccc(S(=O)(=O)N3CCC(C(=O)N4CCN(c5ccccc5)CC4)CC3)cc2CC1C (configuration not stated) | 4.09% |
| S=C(NCC1CCCO1)N1CCN(c2ccc(Cl)c(Cl)c2)CC1 (configuration not stated) | 10% |
| CC(=O)N1CCCc2cc(S(=O)(=O)N3CCCC(C(=O)N4CCN(c5cccc(Cl)c5)CC4)C3)ccc21 (configuration not stated) | 42.1% (active) |
| O=C(CCc1ccc(O)cc1)NN=Cc1cc(Br)ccc1O | 6.93% |
| S=C(Nc1cccnc1)Nc1ccccn1 | -5.41% |
| C[C@@H]1CN([C@@H](C)CO)S(=O)(=O)c2ccc(C#Cc3cccc(F)c3)cc2O[C@H]1CN(C)S(=O)(=O)c1cn(C)cn1 | 5.98% |
| Cc1ccc(CS(=O)(=O)c2ncc(Cl)c(C(=O)Nc3nnc(C)s3)n2)cc1 | 85.8% (active) |
| COCC(=O)N(C)C[C@H]1Oc2cc(Br)ccc2S(=O)(=O)N([C@H](C)CO)C[C@H]1C | 0.42% |
| Cc1cc(-n2nc(C)cc2C)n2ncc(-c3ccccc3)c2n1 | -21% |
| CN1CCn2cnc(C(=O)NCC(=O)OC(C)(C)C)c2C1=O | 6.74% |

| Structure (SMILES) | inhibition |
| --- | --- |
| COc1ccc(NC(=O)C/C(C)=N/NC(=O)c2cnccn2)cc1Cl | 0.411% |
| CCOc1cc(/C=C(/C#N)c2ccc(Cl)cc2)cc(Cl)c1OCC(=O)O | 43.8% (active) |
| CCOc1ccc(NC(=O)c2cc(C)nc3ccccc23)cc1 | -0.28% |
| Oc1ccccc1N1CCN(C(=S)NCc2ccccc2)CC1 | 0.986% |
| COc1ccc(-c2cn3ccc(C)cc3n2)cc1 | 48.2% (active) |
| CCc1nnc(NC(=O)c2cc(S(=O)(=O)N3CCN(CC)CC3)ccc2Cl)s1 | 68.4% (active) |
| COc1cccc(NC(=S)N(Cc2ccc(C)cc2)Cc2ccccn2)c1 | -9.16% |
| Cc1ccc([C@H]2N[C@]3(CCCN(Cc4ccccc4)C3=O)[C@H]3C(=O)N(Cc4ccccc4)C(=O)[C@@H]23)cc1 | 4.09% |
| Cc1cc(C)nc(-n2nc(C)cc2NC(=O)c2ccc(F)cc2F)n1 | -4.13% |
| CN(CCO)c1ccc(/C=N/Nc2nncc3ccccc23)cc1 | 45.7% (active) |
| CNS(=O)(=O)c1ccc2c(c1)[nH]c(=S)n2C | 8.35% |
| CCCCCCN1C[C@H](O)[C@@H](n2cc(C3CC3)nn2)C[C@@H]1c1ccc(Cl)cc1 | -2.06% |
| C#CCN(C[C@@H]1[C@@H](OC(=O)NC2CC2)[C@@H](OC(=O)NC2CC2)Cn2c(=O)ccc(=O)n21)S(=O)(=O)c1ccc(C)cc1 | 4.07% |
| Cc1cccc(N(C(=O)Cn2nnc(-c3ccc(C)o3)n2)C(C(=O)NC2CCCC2)c2ccncc2)c1 (configuration not stated) | 9.95% |
| CCOC(=O)c1c(C)[nH]c2c1-c1ccccc1C(=O)C2=O | 92.7% (active) |
| Nc1ccccc1-c1nc2ccncc2[nH]1 | 2.17% |
| CCCCCCNC(=O)O[C@H]1CN(C(=O)OC(C)C)N(C(=O)OC(C)C)[C@@H]2CN(S(=O)(=O)c3ccc(C)cc3)C[C@]12O | -5.81% |
| O=C(Nc1ccc([N+](=O)[O-])cc1)C1CC12CCC2 (configuration not stated) | -7.83% |
| CCOC(=O)c1c(C)[nH]c(C)c1C(=O)COC(=O)/C=C/c1cccc([N+](=O)[O-])c1 | 7.29% |
| C/C(=N/Nc1nc(-c2ccccc2)c(CC(=O)O)s1)c1ccccc1 | -38.4% |
| COc1ccc(NC2CCCN(C(=O)c3ccccc3-c3ncc[nH]3)C2)cc1 (configuration not stated) | 1.54% |
